Experimental data published in PubChem BioAssay AID1159580 (chemical genetic matrix, 2015).
Values joined by “and” are separate entries in the source; they are usually repeats but may differ in a detail not shown here. Equal entries are not always repeated. The whole screen tested about 5,500 compounds, of which about 2,000 (36%) were called active. About 18% were inconclusive and are not listed. No stated cut-off is given here; in the data, active means normalized growth mostly below about 0.91 (no sharp cut-off); inconclusive means no clear call, values can overlap the other calls; inactive means mostly above about 0.92. The list shows a part of the results.

Test: chemical genetic growth profiling, strain panel (AID 1159580);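 further: tested at 20 µM; growth read once vehicle control cultures reached saturation at 30 °C; 1 = growth at the plate median or of vehicle wells; lower values mean less growth of the strain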
Details: S. cerevisiae deletion strains, growth OD

Measured: normalized growth

CCn1cc(C(=O)O)c(=O)c2cc3c(cc21)OCO3
inactive: locus YAL013W, strain DEP1, active compounds read low 1.01 | locus YAL021C, strain ccr4, active compounds read low 0.967 | locus YAL026C, strain drs2, active compounds read low 0.982 | locus YAL030W, strain snc1, active compounds read low 0.977 | locus YAL040C, strain CLN3, active compounds read low 0.97 | locus YBL061C, strain skt5, active compounds read low 0.977 | locus YBR009C, strain hhf1, active compounds read low 0.977 | locus YBR021W, strain FUR4, active compounds read low 1.01 | locus YBR023C, strain chs3, active compounds read low 0.957 | locus YBR171W, strain sec66, active compounds read low 0.962 | locus YBR229C, strain ROT2, active compounds read low 1.01 | locus YBR231C, strain swc5, active compounds read low 0.979 | locus YBR279W, strain paf1, active compounds read low 0.977 | locus YCL011C, strain gbp2, active compounds read low 0.974 | locus YCL016C, strain dcc1, active compounds read low 0.988 | locus YCL029C, strain bik1, active compounds read low 0.997 | locus YCL061C, strain MRC1 (second series), active compounds read low 0.991 | locus YCL061C, strain MRC1, active compounds read low 0.971 | locus YCL069W, strain vba3, active compounds read low 0.98 | locus YCR088W, strain abp1, active compounds read low 0.981 | locus YDL005C, strain med2, active compounds read low 0.971 | locus YDL035C, strain GPR1, active compounds read low 1.02 | locus YDL040C, strain nat1, active compounds read low 0.985 | locus YDL074C, strain BRE1, active compounds read low 1.06 | locus YDL101C, strain DUN1, active compounds read low 1.02 | locus YDL134C, strain PPH21, active compounds read low 1 | locus YDL185W, strain tfp1, active compounds read low 0.999 | locus YDL192W, strain arf1, active compounds read low 0.99 | locus YDR001C, strain nth1, active compounds read low 0.979 | locus YDR069C, strain doa4, active compounds read low 0.989 | locus YDR101C, strain arx1, active compounds read low 0.993 | locus YDR137W, strain rgp1, active compounds read low 0.857 | locus YDR150W, strain NUM1, active compounds read low 0.99 | locus YDR159W, strain sac3, active compounds read low 0.996 | locus YDR162C, strain NBP2, active compounds read low 1.01 | locus YDR195W, strain ref2 0.983 | locus YDR297W, strain sur2, active compounds read low 0.98 | locus YDR318W, strain mcm21, active compounds read low 1 | locus YDR334W, strain swr1, active compounds read low 0.955 | locus YDR335W, strain msn5, active compounds read low 0.984 | locus YDR363W, strain ESC2, active compounds read low 0.973 | locus YDR388W, active compounds read low 0.99 | locus YDR392W, strain spt3, active compounds read low 0.914 | locus YDR502C, strain sam2, active compounds read low 1.01 | locus YEL003W, strain gim4, active compounds read low 1 | locus YEL037C, strain rad23, active compounds read low 0.975 | locus YEL061C, strain CIN8 (second series), active compounds read low 0.98 | locus YEL061C, strain CIN8, active compounds read low 1.01 | locus YER002W, strain NOP16, active compounds read low 0.967 | locus YER015W, strain faa2, active compounds read low 0.983 | locus YER016W, strain bim1, active compounds read low 0.993 | locus YER110C, active compounds read low 0.991 | locus YER111C, strain swi4, active compounds read low 0.972 | locus YER155C, strain BEM2 (second series), active compounds read low 0.979 | locus YER155C, strain BEM2, active compounds read low 1.01 | locus YER167W, strain BCK2, active compounds read low 1.01 | locus YFR010W, strain ubp6, active compounds read low 0.97 | locus YGL078C, strain dbp3, active compounds read low 0.99 | locus YGL086W, strain mad1, active compounds read low 1.01 | locus YGL167C, strain pmr1, active compounds read low 0.976 | locus YGL173C, strain kem1, active compounds read low 0.974 | locus YGL227W, strain vid30, active compounds read low 0.978 | locus YGL240W, strain doc1, active compounds read low 0.988 | locus YGL248W, strain PDE1, active compounds read low 1.02 | locus YGL253W, strain hxk2, active compounds read low 0.991 | locus YGR135W, strain pre9, active compounds read low 0.99 | locus YGR229C, strain SMI1, active compounds read low 1.02 | locus YGR252W, strain gcn5, active compounds read low 1 | locus YHR013C, strain ard1, active compounds read low 0.959 | locus YHR027C, strain rpn1, active compounds read low 0.971 | locus YHR030C, strain SLT2, active compounds read low 1.01 and 1.07 | locus YHR079C, strain IRE1 (second series), active compounds read low 0.992 | locus YHR079C, strain IRE1, active compounds read low 1.11 | locus YHR094C, strain hxt1, active compounds read low 0.987 | locus YHR129C, strain ARP1, active compounds read low 1.01 | locus YHR142W, strain chs7, active compounds read low 0.933 | locus YHR200W, strain rpn10, active compounds read low 1 | locus YIL066C, strain RNR3, active compounds read low 1.02 | locus YIL073C, strain SPO22, active compounds read low 0.987 | locus YIL125W, strain kgd1, active compounds read low 0.995 | locus YIR030C, strain dcg1, active compounds read low 0.999 | locus YJL092W, strain hpr5, active compounds read low 0.981 | locus YJL095W, strain BCK1 (second series), active compounds read low 0.983 | locus YJL095W, strain BCK1, active compounds read low 1.03 and 1.04 | locus YJL115W, strain asf1, active compounds read low 0.974 | locus YJL129C, strain trk1, active compounds read low 0.974 | locus YJL134W, strain LCB3, active compounds read low 1.01 | locus YJL154C, strain vps35, active compounds read low 0.969 | locus YJL164C, strain tpk1, active compounds read low 0.997 | locus YJL166W, strain qcr8, active compounds read low 0.969 | locus YJL168C, strain set2, active compounds read low 0.997 | locus YJL187C, strain SWE1 (second series), active compounds read low 1.03 | locus YJL187C, strain SWE1, active compounds read low 0.975 | locus YJR043C, strain POL32, active compounds read low 1.02
